# Experimental data reported in the supplement of paper PMC8540655.
# Unmarked numbers belong to inactive results.
# Test system: Aedes aegypti larvae
# Assay: larval motility relative to same well at 0 h (fraction); higher = more motile (less active compound), active = 0.4 or less
# Conditions: 10 µM; 2 h
# Summary of the method: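 Each 96-well plate held about 10 Aedes aegypti larvae per well in 100 µL, along with solvent and larvicide control wells. Compounds were present at 10 µM with 1% v/v DMSO, and INVAPP recorded 200-frame movies at 100 ms intervals at 0, 2 and 24 h. Relative motility divides each well's score by its baseline score from the first recording, with the median taken across independent larval batches, of which there were three.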
row,Compound,larval motility
1,NC[C@H]1OB(O)c2c(OCCCO)cccc21,1.28
2,CSc1ccc2c(c1)C(N1CCN(C)CC1)Cc1ccccc1S2 (configuration not stated),1.08
3,Cn1cc(NC(=O)c2cc(NC(=O)c3ccc(/C=C/c4cnc5ccccc5c4)cc3)cn2C)cc1C(=O)NCCN1CCOCC1,1.3
4,NC(=O)c1ccc(I)c([N+](=O)[O-])c1,0.749
5,C[C@@H](c1nc(-c2ccc(C#N)cc2)cs1)[C@](O)(Cn1cncn1)c1ccc(F)cc1F,0.723
6,CC(C)(C)NC(=O)[C@@H]1C[C@@H]2CCCC[C@@H]2CN1C[C@@H](O)[C@H](Cc1ccccc1)NC(=O)[C@H](CC(N)=O)NC(=O)c1ccc2ccccc2n1,1.43
7,CCC(C)n1ncn(-c2ccc(N3CCN(c4ccc(OCC5COC(Cn6cncn6)(c6ccc(Cl)cc6Cl)O5)cc4)CC3)cc2)c1=O (configuration not stated),0.656
8,O=C(O)CSc1cc(NS(=O)(=O)c2cccc3cccnc23)c2ccccc2c1O,0.969
9,C[C@H](NC(=O)C(=O)Nc1ccccc1C(C)(C)C)C(=O)N[C@@H](CC(=O)O)C(=O)COc1c(F)c(F)cc(F)c1F,0.777
10,COc1c(F)c(F)cc2c(=O)c(C(=O)O)cn(C3CC3)c12,0.765
11,Fc1ccc2c(/C=C/c3cccnc3)c[nH]c2c1,1.04
12,Clc1cc2nc(C3CCNCC3)n(Cc3ccc(CNCCc4cnc[nH]4)cc3)c2cc1Cl,0.575
